Among the data in PubChem BioAssay (EPA / NIEHS) are outcome and AC50 values, retold here.

SMILES strings stand for the structures. Several values for one entry are separate records, joined by “and”; a condition that tells them apart may be missing. Equal entries are not always repeated. A structure can be active in one record and inactive in another. Activity calls are given as the source filed them. How the source made its calls: active means hit-call score of the fitted dose curve at least 0.9, where 1 is the maximum; inactive means score below 0.9.

In test [1] the target is Transcription factor E2F1 (Homo sapiens) (UniProt Q01094). Description: ATG_E2F_CIS: Attagene CIS-FACTORIAL HepG2 Assay for human E2F Transcription Factor 1 (AID 2282935). The following applies: HepG2 Attagene cis-reporter, E2F reporter RNA transcripts; actives raise or lower the signal. An outline of the steps: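 Multiplexed cis-reporter assay: HepG2, transient transfection, 24 h dosing, mRNA quantitation by labeled RT-PCR and CE.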

Test [2] is described as follows: ATG_E_Box_CIS: Attagene CIS-FACTORIAL HepG2 Assay for human Enhancer Box (E-box) (AID 2282936). The following applies: HepG2 E-box cis-reporter transcription, actives raise or lower the signal. An outline of the steps:
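Multiplexed CIS reporter system in transiently transfected HepG2 cells measures native transcription factor activity. Reporter RNA after 24 h exposure is profiled by RT-PCR-capillary electrophoresis.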

The nature of test [3]: ATG_M_61_CIS: Attagene CIS-FACTORIAL HepG2 Assay for M61 Transcription Factor (Internal Marker) (AID 2282937). The following applies: HepG2 Attagene CIS-FACTORIAL M61 internal marker reporter; actives raise or lower the signal. An outline of the steps:
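Human liver HepG2, transient MRTU transfection (cis promoter elements), 24 h compound. Total RNA → oligo(dT) RT → PCR → FAM label → HpaI → CE. Internal background marker; bidirectional fitting, DMSO = baseline.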

A short description of test [4]: ATG_EGR_CIS: Attagene CIS-FACTORIAL HepG2 Assay for human Early Growth Response 1 (EGR1) (AID 2282938). The following applies: HepG2 Attagene CIS-FACTORIAL EGR reporter mRNA; actives raise or lower the signal. An outline of the steps:
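Transient transfection of human HepG2 with multiple cis-regulated reporter units, chemical exposure 24 h, total RNA isolated. Reverse transcription, PCR, fluorescent labelling and capillary electrophoresis quantify reporter transcripts; activity fitted bidirectionally against DMSO.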

A short description of test [5]: ATG_M_19_CIS: Attagene CIS-FACTORIAL HepG2 Assay for M19 Transcription Factor (Internal Marker) (AID 2282939). The following applies: HepG2 Attagene CIS-FACTORIAL M19 internal marker reporter; actives raise or lower the signal. An outline of the steps:
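Readout: fluorescent reporter-transcript fragments by capillary electrophoresis after RT-PCR. Human HepG2 liver cells carried transfected MRTU constructs reporting endogenous transcription-factor activity; exposure 24 h. Gain or loss of signal fitted relative to DMSO.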

The nature of test [6]: ATG_ERE_CIS: Attagene CIS-FACTORIAL HepG2 Assay for Estrogen Response Element (ERE) (AID 2282940). The following applies: HepG2 ERE cis-reporter, Attagene RNA transcript; actives raise or lower the signal. The method in brief:
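Readout: reporter mRNA induction by RT-PCR, FAM-labelled primer extension, HpaI digestion and capillary electrophoresis, 24 h after dosing transfected HepG2 cells. Endogenous transcription factors act on cis-element-regulated reporters. Gain or loss fitted against DMSO.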

Test [7] can be described thus: ATG_Ets_CIS: Attagene CIS-FACTORIAL HepG2 Assay for human Erythroblast Transformation Specific (ETS) (AID 2282941). The following applies: HepG2 ETS cis-reporter transcription, actives raise or lower the signal. The method in brief:
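Human HepG2 hepatoma cells were transiently transfected with promoter-driven reporter constructs and treated for 24 hours. Reporter transcripts were quantified by RT-PCR with fluorescent primer extension; bidirectional curve fitting used DMSO as reference.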

In test [8] the target is Hepatocyte nuclear factor 3-beta (Homo sapiens) (UniProt Q9Y261). Description: ATG_FoxA2_CIS: Attagene CIS-FACTORIAL HepG2 Assay for human Forkhead box A2 (FOXA2) (AID 2282942). The following applies: HepG2 cis-reporter transcription factor activity, 24 h; actives raise or lower the signal. The method in brief: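 Transient MRTU transfection of HepG2 liver cells; 24 h treatment; total RNA → oligo(dT) RT → PCR → FAM primer extension → HpaI cut → CE. Bidirectional fit vs DMSO.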

The nature of test [9]: ATG_GATA_CIS: Attagene CIS-FACTORIAL HepG2 Assay for human GATA Binding Protein (AID 2282944). The following applies: HepG2 GATA cis-element reporter, Attagene multiplex mRNA; actives raise or lower the signal. An outline of the steps: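 Read-out: fluorescent reporter mRNA fragments resolved by capillary electrophoresis after RT-PCR. Human liver HepG2 cells carried transiently transfected cis-regulated reporter constructs; chemicals incubated 24 h; gain or loss of signal fitted relative to DMSO.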

A short description of test [10]: ATG_FoxO_CIS: Attagene CIS-FACTORIAL HepG2 Assay for human Forkhead box O (FoxO) (AID 2282943). The following applies: HepG2 Attagene cis-reporter, FoxO element, mRNA; actives raise or lower the signal. The method in brief:
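Values reflect reporter mRNA induction or loss in HepG2 cells 24 h post-dosing, fitted bidirectionally with DMSO as negative control and baseline. Detection used RT-PCR and fluorescence capillary electrophoresis.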

Sequence of Hepatocyte nuclear factor 3-beta (Homo sapiens) (Q9Y261 whole entry, looked up): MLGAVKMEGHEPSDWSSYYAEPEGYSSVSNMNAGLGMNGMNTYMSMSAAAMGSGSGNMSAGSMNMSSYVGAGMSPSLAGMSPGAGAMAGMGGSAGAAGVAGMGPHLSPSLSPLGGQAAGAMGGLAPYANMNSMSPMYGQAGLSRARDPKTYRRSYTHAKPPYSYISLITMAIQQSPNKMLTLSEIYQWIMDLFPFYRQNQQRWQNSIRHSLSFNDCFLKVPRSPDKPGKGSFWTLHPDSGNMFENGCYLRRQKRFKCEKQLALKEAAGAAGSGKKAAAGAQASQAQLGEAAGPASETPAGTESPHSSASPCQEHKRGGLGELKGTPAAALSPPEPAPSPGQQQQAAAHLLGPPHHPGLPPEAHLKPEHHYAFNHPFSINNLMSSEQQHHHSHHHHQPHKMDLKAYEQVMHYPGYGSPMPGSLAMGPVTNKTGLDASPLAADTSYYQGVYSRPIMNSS
Sequence of Transcription factor E2F1 (Homo sapiens) (Q01094 whole entry, looked up): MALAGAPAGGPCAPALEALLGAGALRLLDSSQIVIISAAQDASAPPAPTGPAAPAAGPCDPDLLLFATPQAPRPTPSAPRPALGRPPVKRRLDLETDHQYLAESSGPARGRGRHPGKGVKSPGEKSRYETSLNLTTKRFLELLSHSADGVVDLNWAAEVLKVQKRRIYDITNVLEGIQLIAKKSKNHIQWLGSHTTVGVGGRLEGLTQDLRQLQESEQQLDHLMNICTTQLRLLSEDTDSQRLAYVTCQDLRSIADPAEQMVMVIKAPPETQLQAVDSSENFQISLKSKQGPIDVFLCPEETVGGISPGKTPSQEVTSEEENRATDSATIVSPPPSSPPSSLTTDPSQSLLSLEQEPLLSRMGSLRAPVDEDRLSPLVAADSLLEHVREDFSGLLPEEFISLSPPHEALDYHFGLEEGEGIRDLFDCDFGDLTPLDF

By AC50 is commonly meant the concentration giving half of the maximal activity seen. As for `O=C1OC2(c3ccccc31)c1cc(Br)c(O)c(Br)c1Oc1c2cc(Br)c(O)c1Br`, the molecule was classed as inactive in test [1], in test [2], in test [3], in test [4], in test [5] and in [6]. For the same molecule, the result in test [7], in [8] and in test [9] was inactive. The AC50 in test [2] was 62.7 µM (active); in test [4], 62.3 µM (active).

For the molecule `COCC(C)O` (configuration not stated), the result in test [1], in [2], in [3], in test [4], in test [5] and in test [6] was inactive. The result in test [7], in test [8], in [10] and in test [9] was inactive.

On to `c1ccc2cc3c(ccc4ccccc43)cc2c1`, for which the outcome in test [1], in test [2], in test [3], in test [4], in [5] and in test [7] was inactive. Moreover, the call in test [8], in test [10] and in test [9] was inactive. For the same molecule, the AC50 is 1.59 µM (active) and 4.58 µM (active) and 2.65 µM (active) in test [2]; 2.26 µM (active) in [4]; 2.82 µM (active) [middle of 4 runs] in test [6].

Consider `O=C(OCCOCCOC(=O)c1ccccc1)c1ccccc1`, for which the outcome in test [1], in test [2], in test [3], in test [4], in test [5] and in [6] was inactive. The molecule was called inactive in test [7], in test [8], in test [10] and in test [9].

On to `O=C(/C=C/c1ccc(O)cc1)CC(=O)/C=C/c1ccc(O)cc1`, for which the molecule was classed as inactive in test [1], in test [3], in test [5], in test [6], in test [7] and in test [8]. Also, the molecule was classed as inactive in test [10] and in test [9]. In addition, the results for the AC50 in [2] and in [4] were 26.7 µM (active) and 11.5 µM (active), respectively.

Turning to `CC(C)(C)c1ccc(O)c(C(C)(C)C)c1`, the molecule was classed as inactive in test [1], in test [2], in test [3], in test [4], in test [5] and in [6]. Moreover, the result in [7], in [8], in test [10] and in [9] was inactive.

Regarding `c1ccc2c(c1)Cc1ccccc1-2`, the result in test [1], in [2], in test [3], in [4], in test [5] and in test [7] was inactive. In addition, the result in [8], in test [10] and in [9] was inactive. Besides, the AC50 in [6] was 100 µM (active).

As for `OCCC(F)(F)C(F)(F)C(F)(F)C(F)(F)C(F)(F)C(F)(F)F`, the AC50 was 136 µM (active) in test [1]; 33.9 µM (active) and 9.4 µM (active) in test [6]; 125 µM (active) in test [9]. For the same molecule, the outcome in test [1], in test [2], in test [3], in test [4], in [5] and in test [7] was inactive. The call in test [8] and in [9] was inactive.

Consider `CC#C[C@]1(O)CC[C@H]2[C@@H]3CCC4=CC(=O)CCC4=C3[C@@H](c3ccc(N(C)C)cc3)C[C@@]21C`, for which the outcome in test [1], in test [2], in [3], in [5], in test [6] and in [7] was inactive. Further, the outcome in test [8] and in [9] was inactive. Moreover, the AC50 in test [4] was 9.86 µM (active) [middle of 4 runs]; in [7], 8.92 µM (active); in test [8], 58.4 µM (active).

Consider `CCCCCCCCCCCCCC[N+](C)(C)C`, for which the result in test [1], in test [2], in test [3], in test [4], in test [5] and in [6] was inactive. Also, the outcome in test [7], in test [8], in test [10] and in test [9] was inactive. The AC50 in test [4] was 11.1 µM (active).

In the case of `CC(C)(C)c1cc(C(C)(C)C)c(O)c(C(C)(C)C)c1`, the result in test [1], in test [2], in [3], in test [4], in test [5] and in [6] was inactive. Moreover, the outcome in [7], in [8], in test [10] and in [9] was inactive.

For the molecule `Oc1cccc(O)c1`, the molecule was classed as inactive in test [1], in test [2], in [3], in [4], in test [5] and in test [6]. Besides, the molecule was called inactive in [7], in [8], in test [10] and in [9].

On to `CCCCCCCCOC(=O)CCCCCCCCC(=O)OCCCCCCCC`, for which the outcome in test [1], in [2], in test [3], in test [4], in [5] and in test [6] was inactive. In addition, the result in [7], in test [8], in [10] and in test [9] was inactive.

Turning to `OC1CCCCC1`, the molecule was called inactive in test [1], in test [2], in test [3], in test [4], in test [5] and in test [6]. Also, the result in [7], in test [8] and in test [9] was inactive. The AC50 in test [6] was 100 µM (active).

Regarding `CCC(=C(c1ccc(O)cc1)c1ccc(OCCN(C)C)cc1)c1ccccc1`, the AC50 is 10.8 µM (active) in test [1]; 9.17 µM (active) and 7.1 µM (active) and 3.43 µM (active) in test [2]; 11.7 µM (active) in test [3]; 9.87 µM (active) and 10.8 µM (active) in test [4]; 10.7 µM (active) in test [5]; 10.5 µM (active) in [9]. The molecule was classed as inactive in [1], in test [2], in test [3], in [4], in test [5] and in test [6]. Moreover, the molecule was classed as inactive in test [7], in test [8], in test [10] and in test [9].

Take `Nc1cccc2c(N)cccc12`: the call in test [1], in test [2], in [3], in test [4], in test [5] and in [6] was inactive. Moreover, the outcome in test [7], in test [8], in test [10] and in test [9] was inactive.
